The results in this text go back to PubChem BioAssay (NCATS).

Records with an inconclusive call do not appear. Active and inactive are the calls of the source. Calls follow the shape of the dose curve; as a rule, active = well fitted curve in the direction sought with a large enough effect; inconclusive = small, poorly fitted or top-dose-only effect, or another doubt; inactive = no such curve, though single readings can be large; an effect the other way counts as inactive or inconclusive.

Experiment [1] is described as follows: qHTS for Inhibitors of the Aldehyde Dehydrogenase Family (ALDH1A2, ALDH1A3, ALDH2, ALDH3A1) (AID 2061307). Also: nearly all actives have a fitted effect of over 50% in size. As to Potency: test system not described further here; potency is read from the fitted curve at half-maximal effect. In general terms: Quantitative high-throughput screening tests each substance at several concentrations.
The target of experiment [2] is Aldehyde dehydrogenase, mitochondrial (Homo sapiens) (UniProt P05091). As to the kind of experiment: qHTS for Inhibitors of the Aldehyde Dehydrogenase Family (ALDH2) Primary screen (AID 2061308). Also: nearly all actives have a fitted effect of over 55% in size.
Experiment [3] concerns the target Retinaldehyde dehydrogenase 3 (Homo sapiens) (UniProt P47895). As to the kind of experiment: qHTS for Inhibitors of the Aldehyde Dehydrogenase Family (ALDH1A3) Confirmatory screens (AID 2061311). Also: nearly all actives have a fitted effect of over 60% in size. Also: potency is read from the fitted curve at half-maximal effect.
Experiment [4] deals with Retinal dehydrogenase 2 (Homo sapiens) (UniProt O94788). As to the kind of experiment: qHTS for Inhibitors of the Aldehyde Dehydrogenase Family (ALDH1A2) Confirmation screens (AID 2061314). Also: nearly all actives have a fitted effect of over 65% in size. Also: potency is read from the fitted curve at half-maximal effect.
In experiment [5] the target is Retinaldehyde dehydrogenase 3 (Homo sapiens) (UniProt P47895). As to the kind of experiment: qHTS for Inhibitors of the Aldehyde Dehydrogenase Family (ALDH1A3) Primary screen (AID 2061315).
Experiment [6] has as its target Aldehyde dehydrogenase 1A1 (Homo sapiens) (UniProt P00352). As to the kind of experiment: qHTS for Inhibitors of the Aldehyde Dehydrogenase Family (ALDH1A1) Confirmatory screens (AID 2061316). Also: nearly all actives have a fitted effect of over 65% in size. Also: potency is read from the fitted curve at half-maximal effect.

As to `Cc1ccsc1CN(C)c1ncnc2ccc(-c3ccoc3)cc12`, the Potency entry in experiment [1], in experiment [2] and in experiment [5] was “inactive” each time. The Potency in experiment [3] was 22.5 µM (active); in experiment [4], 11.3 µM (active).

`O=C1N/C(=C\c2ccco2)C(=O)N1Cc1ccccc1`: the Potency in experiment [1] was 0.798 µM (active); in experiment [3], 11.3 µM (active); in experiment [4] it was 12.7 µM (active); in experiment [6], 3.57 µM (active). Besides, the Potency result in experiment [2] and in experiment [5] was “inactive” in each case.

In the case of `COc1ccccc1-c1nc(-c2ccc(C(=O)O)cc2)no1`, the Potency in experiment [1] is 2.14 µM (active); in experiment [3], 1.13 µM (active). Also, the Potency entry in experiment [2], in experiment [4] and in experiment [6] was “inactive” in each case.

With `c1ccc(-n2cc(-c3nnc4n3CCCCC4)cn2)cc1`, the Potency entry in experiment [1], in experiment [2], in experiment [5] and in experiment [6] was “inactive” throughout. Moreover, the Potency is 14.2 µM (active) in experiment [3] and 12.7 µM (active) in experiment [4].

With `COc1ccc(-c2c(NC(C)=O)sc3c2CCNC3)cc1`, the Potency result in experiment [1], in experiment [2], in experiment [3] and in experiment [5] was “inactive” in each case. Moreover, the Potency was 20.1 µM (active) in experiment [4] and 11.3 µM (active) in experiment [6].

As for `O=S(=O)(NN1CCOCC1)c1ccc(Br)cc1`, the Potency is 22.5 µM (active) in experiment [1], 11.3 µM (active) in experiment [4] and 3.57 µM (active) in experiment [6]. Further, the Potency entry in experiment [2], in experiment [3] and in experiment [5] was “inactive” throughout.

With `Cc1ccc(CNc2ncnc3ccc(-c4ccoc4)cc23)o1`, the Potency result in experiment [1], in experiment [2], in experiment [3] and in experiment [5] was “inactive” throughout. Further, the Potency in experiment [4] was 20.1 µM (active).

For `CN(C)[S+](=O)([O-])c1ccc(-c2cncc(NC(=O)c3cccs3)c2)cc1`, the Potency in experiment [1] is 2 µM (active); in experiment [3], 0.562 µM (active); in experiment [4] it was 6.31 µM (active). Moreover, the Potency entry in experiment [2], in experiment [5] and in experiment [6] was “inactive” throughout.

In the case of `O=C(CSc1nc2ccccc2n1CCc1ccccc1)c1ccc(O)c(O)c1`, the Potency in experiment [1] was 12.7 µM (active); in experiment [3], 11.3 µM (active); in experiment [6], 7.98 µM (active). In addition, the Potency entry in experiment [2], in experiment [4] and in experiment [5] was “inactive” in each case.

In the case of `N#Cc1nc(Nc2cccc([N+](=O)[O-])c2)nc(NC2CCCC2)n1`, the Potency is 5.62 µM (active) in experiment [1], 22.4 µM (active) in experiment [3] and 6.34 µM (active) in experiment [4]. For the same compound, the Potency entry in experiment [2] and in experiment [5] was “inactive” each time.

Consider `Cc1ccc(-c2cc(C(=O)Nc3ccc(-c4noc(=O)[nH]4)cc3)c3ccccc3n2)cc1C`, for which the Potency is 7.08 µM (active) in experiment [1] and 11.2 µM (active) in experiment [3]. Besides, the Potency entry in experiment [2], in experiment [4], in experiment [5] and in experiment [6] was “inactive” throughout.

Consider `NC(=O)C1CCN(c2ncc(-c3ccc4c(c3)OC(F)(F)O4)s2)CC1`, for which the Potency in experiment [1] is 10.1 µM (active). For the same compound, the Potency result in experiment [2], in experiment [3], in experiment [4] and in experiment [5] was “inactive” throughout.

Regarding `CC(=O)Nc1ccc(OCc2cccc(C3Nc4ccccc4C(=O)N3Cc3ccco3)c2)cc1` (stereo not given), the Potency in experiment [1] is 10.1 µM (active); in experiment [3], 12.7 µM (active); in experiment [4], 14.2 µM (active); in experiment [6] it was 5.65 µM (active). For the same compound, the Potency result in experiment [2] and in experiment [5] was “inactive” in each case.

As for `Cc1cnc(-c2ccccc2CO)nc1NCC1CCN(c2cccnc2)CC1`, the Potency result in experiment [1], in experiment [2], in experiment [3] and in experiment [5] was “inactive” throughout. For the same compound, the Potency in experiment [4] is 11.3 µM (active).

Regarding `Cc1ccc(OCCn2c(CCNC(=O)c3cccc(C(F)(F)F)c3)nc3ccccc32)cc1`, the Potency result in experiment [1], in experiment [2], in experiment [3], in experiment [4], in experiment [5] and in experiment [6] was “inactive” each time.

Consider `COc1ccc(C2Nc3ccccc3C(=O)N2Cc2cccc3ccccc23)cc1COc1ccc(NC(C)=O)cc1` (stereo not given), for which the Potency in experiment [1] was 3.55 µM (active); in experiment [3] it was 12.6 µM (active); in experiment [4] it was 22.5 µM (active); in experiment [6], 4 µM (active). The Potency entry in experiment [2] and in experiment [5] was “inactive” throughout.

As to `O=C(Nc1cccc2nn(-c3ccc(F)cc3)cc12)c1ccccn1`, the Potency entry in experiment [1], in experiment [2], in experiment [3], in experiment [4] and in experiment [5] was “inactive” each time. Besides, the Potency in experiment [6] was 28.3 µM (active).

As to `COc1ccc(C2Nc3cccc(OC)c3C(=O)N2Cc2ccccc2)cc1COc1ccc(NC(C)=O)cc1` (stereo not given), the Potency in experiment [1] is 1.13 µM (active); in experiment [3] it was 12.7 µM (active); in experiment [4] it was 10.1 µM (active); in experiment [6], 11.3 µM (active). The Potency entry in experiment [2] and in experiment [5] was “inactive” throughout.

`COc1ccc(C2Nc3ccccc3C(=O)N2Cc2ccccc2)cc1COc1ccc(C#N)cc1` (stereo not given): the Potency in experiment [1] was 1.01 µM (active); in experiment [3], 12.6 µM (active); in experiment [4], 0.896 µM (active). The Potency result in experiment [2] and in experiment [5] was “inactive” in each case.

For `O=C(Nc1ccc(N2CCOCC2)nc1)c1cccs1`, the Potency in experiment [1] is 25.1 µM (active); in experiment [3] it was 22.5 µM (active); in experiment [4] it was 22.5 µM (active); in experiment [6] it was 12.7 µM (active). The Potency result in experiment [2] and in experiment [5] was “inactive” throughout.

In the case of `COc1cccc(C2c3c(ncn(-c4ccccc4-c4ccccc4)c3=N)Oc3ccc4ccccc4c32)c1` (stereo not given), the Potency in experiment [1] was 8.91 µM (active); in experiment [3] it was 15.8 µM (active); in experiment [4], 7.98 µM (active). Moreover, the Potency entry in experiment [2] and in experiment [5] was “inactive” throughout.

For the compound `COc1ccc(-n2c(C)c(C(C)=O)c3cc(O)ccc32)cc1`, the Potency entry in experiment [1], in experiment [2], in experiment [3], in experiment [4], in experiment [5] and in experiment [6] was “inactive” each time.

For the compound `Cc1occc1-c1ccc2ncnc(NCCc3cnc[nH]3)c2c1`, the Potency result in experiment [1], in experiment [2] and in experiment [5] was “inactive” each time. In addition, the Potency was 3.57 µM (active) in experiment [3] and 28.3 µM (active) in experiment [4].

For `Cc1cc(C)nc(NC(=S)N2CCN(c3cc4ccccc4cn3)CC2)c1`, the Potency result in experiment [1] and in experiment [2] was “inactive” throughout. The Potency in experiment [3] is 6.34 µM (active); in experiment [4] it was 15.9 µM (active); in experiment [6], 5.04 µM (active).

Take `COC(=O)c1ccc(O)c2ncc(N3CC[C@H](N)C3)cc12`: the Potency result in experiment [1], in experiment [2], in experiment [4] and in experiment [5] was “inactive” throughout. Also, the Potency in experiment [3] is 12.7 µM (active); in experiment [6], 11.3 µM (active).
